A number with no mark means an inactive call. Activity calls are given as the source filed them.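 How the source made its calls: active means normalized viability below 100% at a tested concentration; inactive means the rest.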

The nature of the first assay: ovarian cancer cell viability with rucaparib, profiling panel, oncology-focused library, rucaparib conditional (AID 1508598). Conditions: patient-derived ovarian cancer cells, CellTiter-Glo viability, 144 h; at 0.00122 µM; OCI-P5x cells; with rucaparib 20 µM; hits give low values; 100% = cells with rucaparib alone. A general note: Cellular ATP, detected with luciferase, serves as a proxy for viable cell number.
With `CC1(C)CNc2cc(NC(=O)c3cccnc3NCc3ccncc3)ccc21`, the viability is 134%.
Consider `O=C(Nc1ccccc1-c1cn2c(CN3CCNCC3)csc2n1)c1cnc2ccccc2n1`, for which the viability is 117%.
As to `Cc1cnc(NC(=O)Nc2cc(Br)c(C)cc2OC[C@@H]2CNCCO2)cn1`, the viability was 47.7% (active).
On to `N#Cc1c(NC(=O)c2cccc3ccccc23)sc2c1CCCC2`, for which the viability was 95.3% (active).
Consider `COc1ccc(-c2ccc3c(N4CCOC[C@@H]4C)nc(N4CCOC[C@@H]4C)nc3n2)cc1CO`, for which the viability was 94.9% (active).
On to `Nc1nc(Nc2ccc(S(N)(=O)=O)cc2)nn1C(=O)c1c(F)cccc1F`, for which the viability was 91.5% (active).
Regarding `Cc1ccc(F)c(NC(=O)Nc2ccc(-c3cccc4[nH]nc(N)c34)cc2)c1`, the viability is 81.6% (active).
As for `COc1ccc(-c2ccc3c(N4CCOCC4)nc(N4C[C@@H](C)O[C@@H](C)C4)nc3n2)cc1CO`, the viability is 109%.
For the compound `N#CCNC(=O)c1ccc(-c2ccnc(Nc3ccc(N4CCOCC4)cc3)n2)cc1`, the viability is 105%.
Consider `COC(=O)c1ccc2c(C(=Nc3ccc(N(C)C(=O)CN4CCN(C)CC4)cc3)c3ccccc3)c(O)[nH]c2c1`, for which the viability was 95.9% (active).
For the compound `COc1cc2nccc(Oc3ccc(NC(=O)Nc4cc(C)on4)c(Cl)c3)c2cc1OC`, the viability is 101%.

The same assay, now with this note: patient-derived ovarian cancer cells, CellTiter-Glo viability, 144 h; at 0.00122 µM; OCI-P5x cells; without rucaparib; hits give low values.
Consider `CC1(C)CNc2cc(NC(=O)c3cccnc3NCc3ccncc3)ccc21`, for which the viability was 102%.
Regarding `O=C(Nc1ccccc1-c1cn2c(CN3CCNCC3)csc2n1)c1cnc2ccccc2n1`, the viability was 116%.
As to `Cc1cnc(NC(=O)Nc2cc(Br)c(C)cc2OC[C@@H]2CNCCO2)cn1`, the viability was 17.5% (active).
For `N#Cc1c(NC(=O)c2cccc3ccccc23)sc2c1CCCC2`, the viability was 109%.
In the case of `COc1ccc(-c2ccc3c(N4CCOC[C@@H]4C)nc(N4CCOC[C@@H]4C)nc3n2)cc1CO`, the viability was 92.8% (active).
Consider `Nc1nc(Nc2ccc(S(N)(=O)=O)cc2)nn1C(=O)c1c(F)cccc1F`, for which the viability was 86% (active).
On the same count and under the same terms, next, `Cc1ccc(F)c(NC(=O)Nc2ccc(-c3cccc4[nH]nc(N)c34)cc2)c1`: 16.8% (active).
Still for that read-out and setting: next, `COc1ccc(-c2ccc3c(N4CCOCC4)nc(N4C[C@@H](C)O[C@@H](C)C4)nc3n2)cc1CO`: 108%; `N#CCNC(=O)c1ccc(-c2ccnc(Nc3ccc(N4CCOCC4)cc3)n2)cc1`: 103%; `COC(=O)c1ccc2c(C(=Nc3ccc(N(C)C(=O)CN4CCN(C)CC4)cc3)c3ccccc3)c(O)[nH]c2c1`: 102%.
On the same count and under the same terms, under `COc1cc2nccc(Oc3ccc(NC(=O)Nc4cc(C)on4)c(Cl)c3)c2cc1OC` stands 94.7% (active).

One may read the viability as a read-out of living cells in per cent, often relative to untreated cells.

These data come from PubChem BioAssay.
